Screening data from PubChem.
IL1B secr inh: qHTS for Inhibitors of Inflammasome Signaling: IL-1-beta AlphaLISA Primary Screen | THP-1 LPS/ATP IL-1B secretion, AlphaLISA, 16 h; active compounds read low | activity change, % at 57.5 µM | actives 4.7% (n = 360,000) | AID 743279, 2014; in the data active means activity change below about -50%; inconclusive means mostly about -30% to -49%; further: on the % scale 0 is the no-effect control and ±100 the full control effect
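THP-1 cells pretreated 1 hr with compounds (up to 57.5 uM final), then stimulated with LPS (250 ng/mL final) plus ATP (1.25 mM final); secreted IL-1B measured by AlphaLISA after 16 hr, decreased signal indicating inhibition.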
ATXN2 expr inh: Primary qHTS for Inhibitors of ATXN expression; HEK-293 ATXN2-luciferase reporter, luminescence, 24 h; Potency, µM (doses to about 57 µM), for the others: at the highest dose activity change, negative = inhibition, most hits filed as inhibitors; actives 0.72% (n = 360,000); further: potency means the concentration at half of the fitted maximal effect; on the % scale 0 is the no-effect control and ±100 the full control effect; nearly all actives have a fitted effect of over 55% in size
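ATXN2-luciferase reporter cells (luciferase flanked by upstream and downstream ATXN2 gene portions) were treated 24 h at 37 °C with compounds at up to 57 uM. SteadyGlo luminescence gave expression; GF-AFC fluorescence gave viability.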
ATXN viability: Viability Counterscreen for Primary qHTS for Inhibitors of ATXN expression; S2 cells (HEK-293 line with an ATXN2-luciferase reporter) viability, CellTiter-Fluor protease fluorescence, 24 h; Potency, µM (top dose mostly 56.7 µM), hits mostly cytotoxic; actives 0.49% (n = 400,000); AID 651635, 2014; further: potency means the concentration at half of the fitted maximal effect; nearly all actives have a fitted effect of over 40% in size
D3 ag: qHTS of D3 Dopamine Receptor Agonist: qHTS | D3R DiscoveRx beta-arrestin cells, luminescence, 90 min | max activation, % | actives 0.58% (n = 410,000) | AID 652048, 2013; in the data active means max activation above about 30%; further: 0% is about no effect
Target sequence (P35462 whole entry, looked up): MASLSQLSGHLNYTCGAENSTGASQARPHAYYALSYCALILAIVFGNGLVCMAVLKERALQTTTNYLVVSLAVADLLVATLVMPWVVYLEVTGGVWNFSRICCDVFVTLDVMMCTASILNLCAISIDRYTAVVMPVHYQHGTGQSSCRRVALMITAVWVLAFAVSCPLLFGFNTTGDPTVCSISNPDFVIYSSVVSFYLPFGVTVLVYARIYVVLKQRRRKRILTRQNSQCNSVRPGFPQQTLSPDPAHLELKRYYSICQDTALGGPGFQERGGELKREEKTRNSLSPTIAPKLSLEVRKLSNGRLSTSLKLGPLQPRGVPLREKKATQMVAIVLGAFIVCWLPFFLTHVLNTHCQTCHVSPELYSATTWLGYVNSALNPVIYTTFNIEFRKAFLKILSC
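Agonist-mode cell screen: cells plated at 1500/well and incubated overnight at 37 °C, then exposed to library compounds for 90 min at 37 °C. Detection reagent was added for 30–60 min at room temperature, and luminescence was read.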
a7 integrin act: qHTS for Activators of Integrin-Mediated Alleviation for Muscular Dystrophy. actives 0.064% (n = 350,000). alpha7betagal myoblasts, beta-gal FDG fluorescence, 48 h. Potency, µM (doses to about 38.3 µM), for inactives: at the highest dose activation, most hits filed as activators;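 further: potency means the concentration at half of the fitted maximal effect; 100% = response of the positive control SU9516; nearly all actives have a fitted effect of over 60% in size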
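Alpha7betagal+/- myoblasts (passage 13) were plated 16-24 hr, then exposed to compounds (1:260 dilution of DMSO stock) for 48 hours at 37C. After MPER lysis, β-galactosidase reporter activity was read as FDG fluorescence (ex 480/em 540) after 30 minutes.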
DRD3 antagonist: qHTS of D3 Dopamine Receptor Antagonist: qHTS | D3R cells, DiscoveRx beta-arrestin luminescence, antagonist mode; active compounds read low | D(3) dopamine receptor (Homo sapiens), P35462 | AID 652054, 2013 | actives 2.5% (n = 360,000) | max response, negative = inhibition, %; in the data active means max response below about -50%; inconclusive means no clear call, values can overlap the other calls; further: on the % scale 0 is the no-effect control and ±100 the full control effect
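Cells plated overnight at 1500 cells/well, then exposed to library compounds with dopamine controls for 90 minutes at 37 degrees C. DiscoveRx reagent added for 30–60 minutes at room temperature; luminescence read, quantitative HTS format.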
An asterisk follows results filed as active; i = inactive; ? = inconclusive; . = no result shown; [ ] = dose if it differs, or a comment. The list is not random: actives were taken first. Their share in the collection is about 7%. Unless noted, the call rests on the fitted dose curve; in most records, active means well fitted curve in the direction sought with a large enough effect; inconclusive means small, poorly fitted or top-dose-only effect, or another doubt; inactive means no such curve, though single readings can be large; an effect the other way counts as inactive or inconclusive.

SMILES	IL1B secr inh	ATXN2 expr inh	ATXN viability	D3 ag	a7 integrin act	DRD3 antagonist
CC(C)(CNC(=O)COc1ccccc1Cc1ccccc1)N1CCOCC1	-59*	-7%	i	13	?	10
Cc1cc(Cl)ccc1OCC(=O)OCC(=O)NC1CCCC1	0	-18%	i	-3	22%	-8
COc1ccc(-c2nn3c(-c4ccccc4)nnc3s2)cc1	-55*	-11%	i	-2	1%	-13
COc1cc2c(cc1OC)C(C)N(C(=O)c1cc(C)on1)CC2 (centres undefined)	36	0%	?	3	-21%	2
CCOC(=O)Cc1c(C)nc2c(-c3ccc(Cl)cc3)c(C)nn2c1C	-84*	-13%	.	-4	14%	-7
Cc1cc(C)nc(/N=C(\N)Nc2ccc(OCc3ccccc3)cc2)n1	-93*	?	?	-5	-63%	-5
O=C1NC[C@H](c2ccccc2)OC(=O)[C@@H](Cc2ccc(F)cc2)CC/C=C/C[C@@H]1CC(=O)N(CCO)Cc1ccccc1	-22	-36%	?	-27	-30%	-70*
CC1CCC(NC(=O)Cn2c(=O)oc3ccccc32)CC1 (centres undefined)	2	1%	i	-8	0%	-51*
O=C(CSc1nc2ccccc2c(=O)n1CCCN1CCOCC1)c1c[nH]c2ccccc12	-110*	20%[11.3 µM]	i	4	-32%	-1
Nc1nnc(SCC(=O)NNC(=O)c2ccc(Cl)cc2)s1	0	7%	i	5	-12%	-29
COc1ccccc1N1CCN(CCC(=O)Nc2ccc3c(c2)OCO3)CC1	12	-7%	i	-6	-21%	-90*
COc1ccccc1OCCNC(=O)Nc1cc(F)c(F)cc1Cl	-23	-15%	i	-3	-13%	11
COc1cc(C(=O)NNC(=O)CSc2nnc3ccccn23)cc(OC)c1OC	-12	0%	i	-5	-2%	-3
CC(C)NC(=O)N(C)C[C@H]1Oc2c(NC(=O)c3ccc(-c4nccs4)cc3)cccc2C(=O)N([C@@H](C)CO)C[C@H]1C	6	-2%	?	0	13%	57
CCN1CCN(CCCNC(=O)CCc2nc(-c3ccc(OC)cc3)no2)CC1	27	-1%	i	-2	-14%	4
Cc1cc(C)c(OCCCCN2CCC(C)CC2)c(Br)c1	-78*	-21%	i	-38	-32%	?
OC1CCCN(C(=S)NCc2ccccc2)C1 (centres undefined)	3	-28%	?	-2	6%	-73*
NC(=O)c1sc2nc3c(c(-c4ccco4)c2c1N)CCC3	-80*	51%	i	-10	8%	-23
O=C(COC(=O)C1CCN(S(=O)(=O)c2ccc3c(c2)OCCO3)CC1)Nc1cccc2ccccc12	11	-3%	i	-4	-19%	-4
O=C(CCl)N1CCN(S(=O)(=O)Cc2ccccc2)CC1	-100*	?	?	0	?	4
COc1ccc2c(c1)c(C(O)CN1CCC(Cc3ccccc3)CC1)c(C)n2C (centres undefined)	-90*	-9%	?	-7	-44%	-20
O=C(CCn1nc(-c2ccccc2)c2ccccc2c1=O)Nc1ccccc1	.	-15%	i	-7	.	.
CC(C)(C)NC(=O)c1cccc2c1OC(C)(C)C2	25	-8%	i	49*	0%	9
O=Cc1cccc(OCc2cn(CC(=O)c3ccc(O)cc3)nn2)c1	11	2%	i	-12	18%	-53*
Cc1cccc(N2CCN(CCCNC(=O)C3CCCN(c4ncnc5c4nc4n5CCCCC4)C3)CC2C)c1 (centres undefined)	-77*	25µM*	18µM*	-12	-20%	-29
SMILES	IL1B secr inh	ATXN2 expr inh	ATXN viability	D3 ag	a7 integrin act	DRD3 antagonist
Cc1ccc(C(=O)CNc2ccc(Cl)cc2)cc1	?	2%[11.3 µM]	i	-6	?	?
CCOP(=O)(OCC)c1nc(-c2cccc3ccccc23)oc1NCc1ccc(OC)cc1	-75*	-1%[11.3 µM]	i	5	-9%	10
NC(=O)C1CCN(Cc2nc(-c3ccccc3)no2)CC1	28	15%	i	34*	4%	29
Cn1c(NCc2ccccc2F)nc2cc(-c3cccc(Cl)c3)sc2c1=O	-1	8%	i	0	.	25
Cc1cccc(OCC(O)CN2CCc3ccccc3C2)c1 (centres undefined)	-21	.	i	-1	21%	-104*
C/C(=N\NC(=O)Cn1nc(C)c([N+](=O)[O-])c1C)c1ccc(Cl)s1	2	4%	i	-2	-23%	-62*
COc1ccc(COC[B-](F)(F)F)cc1	-53*	-32%	?	5	1%	4
CCC(C)(C(=O)NC1CCCCC1)N(Cc1cccs1)C(=O)Cc1cccs1 (centres undefined)	-23	-5%	?	-4	-17%	-10
COc1ccccc1NC(=O)CN1CCN(CC(=O)Nc2ccc(Cl)c(C(F)(F)F)c2)CC1	-80*	?	.	21	-49%	0
Nc1ncnc2c1ncn2[C@@H]1O[C@H](C(=O)NCc2ccc3c(c2)OCO3)[C@@H](O)[C@H]1O	-4	10%	i	-5	.	0
O=C(OCC(=O)N1CCCC1=O)c1cccc(S(=O)(=O)N2CCOCC2)c1	14	1%	i	5	2%	6
CC1(C(=O)NCc2cccc3ccccc23)CCN1Cc1cc2ccccc2o1 (centres undefined)	-16	-33%	?	6	.	26
NC(=O)c1ccc(Nc2nc(C(N)COCc3ccccc3)cs2)cc1 (centres undefined)	-5	4%	i	3	.	17
Nc1c2c(=O)oc(-c3ccccc3)cc2nn1-c1ccccc1	-99*	69%	i	-1	-1%[7.66 µM]	11
CN(CCOCCOc1ccc2ccccc2c1)Cc1ccccc1	-11	-11%	i	1	-37%	-64*
